Among the data in ChEMBL document CHEMBL2218924, “A broad activity screen in support of a chemogenomic map for kinase signalling research and drug discovery” (Biochem J, 2013) are residual activity values, retold here.

Each structure is given as a SMILES string.

The target in assay [1] is T1, Ephrin type-B receptor 1 (Homo sapiens) (UniProt P54762).
T1 sequence (whole entry): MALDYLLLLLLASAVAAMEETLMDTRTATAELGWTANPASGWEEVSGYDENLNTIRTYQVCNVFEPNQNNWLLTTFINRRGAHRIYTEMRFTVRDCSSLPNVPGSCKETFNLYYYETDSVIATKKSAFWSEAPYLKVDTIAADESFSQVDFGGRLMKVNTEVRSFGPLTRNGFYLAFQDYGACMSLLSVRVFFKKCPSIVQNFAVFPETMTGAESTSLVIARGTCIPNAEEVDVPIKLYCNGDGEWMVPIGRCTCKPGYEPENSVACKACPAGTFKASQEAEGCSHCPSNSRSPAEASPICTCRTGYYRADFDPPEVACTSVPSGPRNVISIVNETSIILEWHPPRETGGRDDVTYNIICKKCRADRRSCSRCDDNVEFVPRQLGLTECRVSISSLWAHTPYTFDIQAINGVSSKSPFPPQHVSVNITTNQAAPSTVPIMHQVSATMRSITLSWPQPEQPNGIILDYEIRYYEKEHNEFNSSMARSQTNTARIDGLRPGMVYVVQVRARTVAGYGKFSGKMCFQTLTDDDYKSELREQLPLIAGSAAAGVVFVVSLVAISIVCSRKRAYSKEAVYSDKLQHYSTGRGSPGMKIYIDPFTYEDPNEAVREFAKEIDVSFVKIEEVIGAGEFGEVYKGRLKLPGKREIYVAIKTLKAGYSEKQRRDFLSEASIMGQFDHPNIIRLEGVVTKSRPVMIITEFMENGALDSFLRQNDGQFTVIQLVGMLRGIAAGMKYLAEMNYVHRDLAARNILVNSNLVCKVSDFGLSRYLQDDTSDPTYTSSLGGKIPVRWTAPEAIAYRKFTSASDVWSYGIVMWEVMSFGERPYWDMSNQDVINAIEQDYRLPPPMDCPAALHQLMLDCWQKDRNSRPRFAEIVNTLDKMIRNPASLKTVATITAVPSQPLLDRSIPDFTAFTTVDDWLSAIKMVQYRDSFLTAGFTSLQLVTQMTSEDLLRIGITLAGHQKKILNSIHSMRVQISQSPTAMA
Conditions: at 10 µM; call rule not given here.

The target in assay [2] is T2, Ephrin type-B receptor 2 (Homo sapiens) (UniProt P29323).
T2 sequence (whole entry): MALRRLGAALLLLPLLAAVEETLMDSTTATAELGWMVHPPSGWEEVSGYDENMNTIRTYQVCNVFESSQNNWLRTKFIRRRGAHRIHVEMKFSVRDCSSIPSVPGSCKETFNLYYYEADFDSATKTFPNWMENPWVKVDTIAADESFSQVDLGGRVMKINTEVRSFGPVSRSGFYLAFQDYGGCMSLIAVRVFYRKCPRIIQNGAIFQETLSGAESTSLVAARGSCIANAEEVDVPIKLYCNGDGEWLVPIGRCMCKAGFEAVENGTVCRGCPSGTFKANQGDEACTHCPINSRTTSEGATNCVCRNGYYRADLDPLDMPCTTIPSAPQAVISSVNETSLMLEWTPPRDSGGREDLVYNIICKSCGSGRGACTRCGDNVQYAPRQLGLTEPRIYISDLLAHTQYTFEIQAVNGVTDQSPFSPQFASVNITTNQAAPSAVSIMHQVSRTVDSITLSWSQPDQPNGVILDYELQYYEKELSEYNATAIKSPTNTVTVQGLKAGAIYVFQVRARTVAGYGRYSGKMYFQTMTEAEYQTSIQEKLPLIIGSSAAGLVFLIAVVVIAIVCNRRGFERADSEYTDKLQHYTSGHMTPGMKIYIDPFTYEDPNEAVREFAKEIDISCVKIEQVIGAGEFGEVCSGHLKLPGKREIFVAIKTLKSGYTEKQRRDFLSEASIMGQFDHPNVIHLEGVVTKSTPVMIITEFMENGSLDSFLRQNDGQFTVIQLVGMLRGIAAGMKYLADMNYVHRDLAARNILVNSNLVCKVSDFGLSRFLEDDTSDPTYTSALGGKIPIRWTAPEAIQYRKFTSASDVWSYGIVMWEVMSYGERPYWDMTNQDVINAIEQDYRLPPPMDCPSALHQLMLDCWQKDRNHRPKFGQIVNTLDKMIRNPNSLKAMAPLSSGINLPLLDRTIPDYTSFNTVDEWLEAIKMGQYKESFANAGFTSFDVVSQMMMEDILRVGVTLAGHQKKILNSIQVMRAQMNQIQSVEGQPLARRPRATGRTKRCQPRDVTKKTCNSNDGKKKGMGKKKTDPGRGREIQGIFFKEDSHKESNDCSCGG
Conditions: at 1 µM.

In assay [3] the target is T2, Ephrin type-B receptor 2 (Homo sapiens). Conditions: at 10 µM.
Assay [4] has as its target T3, Ephrin type-B receptor 3 (Homo sapiens) (UniProt P54753).
T3 sequence (whole entry): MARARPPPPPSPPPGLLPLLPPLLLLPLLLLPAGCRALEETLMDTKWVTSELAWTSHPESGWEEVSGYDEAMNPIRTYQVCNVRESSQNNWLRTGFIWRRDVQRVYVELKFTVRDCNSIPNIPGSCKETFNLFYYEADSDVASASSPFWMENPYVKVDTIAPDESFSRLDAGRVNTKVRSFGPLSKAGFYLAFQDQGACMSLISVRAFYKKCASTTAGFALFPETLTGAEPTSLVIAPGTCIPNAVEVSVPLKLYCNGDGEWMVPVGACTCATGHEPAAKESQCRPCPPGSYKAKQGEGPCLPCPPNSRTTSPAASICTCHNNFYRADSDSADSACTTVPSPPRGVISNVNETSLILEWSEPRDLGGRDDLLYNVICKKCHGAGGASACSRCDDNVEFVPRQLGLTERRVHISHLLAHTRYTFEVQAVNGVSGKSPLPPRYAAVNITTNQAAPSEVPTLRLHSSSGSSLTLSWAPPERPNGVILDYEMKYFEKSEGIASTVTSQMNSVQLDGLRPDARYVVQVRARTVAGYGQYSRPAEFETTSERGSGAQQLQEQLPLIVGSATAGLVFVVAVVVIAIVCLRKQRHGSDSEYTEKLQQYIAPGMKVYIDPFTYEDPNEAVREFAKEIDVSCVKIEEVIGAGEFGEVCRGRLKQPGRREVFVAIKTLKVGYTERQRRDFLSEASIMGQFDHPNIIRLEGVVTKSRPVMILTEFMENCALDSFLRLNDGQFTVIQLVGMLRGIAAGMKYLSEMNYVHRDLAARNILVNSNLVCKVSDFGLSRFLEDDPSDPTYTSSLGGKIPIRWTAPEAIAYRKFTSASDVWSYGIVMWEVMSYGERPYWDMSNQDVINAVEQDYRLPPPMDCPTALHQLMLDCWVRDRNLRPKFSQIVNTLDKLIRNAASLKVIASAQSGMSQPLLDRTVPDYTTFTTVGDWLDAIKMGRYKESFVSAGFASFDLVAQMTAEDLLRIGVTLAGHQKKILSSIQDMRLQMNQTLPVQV
Conditions: at 1 µM.

The target in assay [5] is T3, Ephrin type-B receptor 3 (Homo sapiens). Conditions: at 10 µM.
Assay [6] deals with T4, Ephrin type-B receptor 4 (Homo sapiens) (UniProt P54760).
T4 sequence (whole entry): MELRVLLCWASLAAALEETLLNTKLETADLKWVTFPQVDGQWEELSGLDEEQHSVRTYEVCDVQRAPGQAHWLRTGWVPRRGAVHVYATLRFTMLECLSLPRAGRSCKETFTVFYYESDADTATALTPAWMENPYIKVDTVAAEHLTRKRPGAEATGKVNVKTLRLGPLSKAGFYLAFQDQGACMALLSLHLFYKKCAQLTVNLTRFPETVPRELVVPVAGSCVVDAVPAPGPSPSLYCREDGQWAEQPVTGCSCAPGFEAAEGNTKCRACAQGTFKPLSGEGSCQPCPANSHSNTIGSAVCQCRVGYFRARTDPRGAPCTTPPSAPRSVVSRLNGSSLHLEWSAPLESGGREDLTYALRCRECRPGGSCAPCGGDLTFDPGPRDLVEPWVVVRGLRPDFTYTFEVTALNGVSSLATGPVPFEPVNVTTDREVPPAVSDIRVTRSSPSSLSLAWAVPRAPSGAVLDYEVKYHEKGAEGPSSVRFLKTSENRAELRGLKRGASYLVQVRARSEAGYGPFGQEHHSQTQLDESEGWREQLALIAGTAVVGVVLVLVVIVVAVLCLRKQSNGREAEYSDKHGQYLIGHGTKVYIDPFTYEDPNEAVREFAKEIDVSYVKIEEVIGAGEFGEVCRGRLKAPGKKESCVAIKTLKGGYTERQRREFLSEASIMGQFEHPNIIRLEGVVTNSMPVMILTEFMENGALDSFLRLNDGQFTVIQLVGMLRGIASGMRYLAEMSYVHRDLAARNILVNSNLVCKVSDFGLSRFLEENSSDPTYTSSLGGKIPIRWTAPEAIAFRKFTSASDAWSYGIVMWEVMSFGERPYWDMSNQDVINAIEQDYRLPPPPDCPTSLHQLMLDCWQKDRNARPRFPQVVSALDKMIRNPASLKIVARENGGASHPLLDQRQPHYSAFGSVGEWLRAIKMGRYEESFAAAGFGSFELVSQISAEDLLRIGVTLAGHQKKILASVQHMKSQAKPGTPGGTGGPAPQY
Conditions: at 1 µM.

Assay [7] has as its target T4, Ephrin type-B receptor 4 (Homo sapiens). Conditions: at 10 µM.
Assay [8] has as its target Receptor tyrosine-protein kinase erbB-4 (Homo sapiens) (UniProt Q15303). Conditions: at 1 µM.
For assay [9] the target is unchanged. Conditions: at 10 µM.
Assay [10] addresses Focal adhesion kinase 1 (Homo sapiens) (UniProt Q05397). Conditions: at 1 µM.

Receptor tyrosine-protein kinase erbB-4 (Homo sapiens), sequence (Q15303 whole entry): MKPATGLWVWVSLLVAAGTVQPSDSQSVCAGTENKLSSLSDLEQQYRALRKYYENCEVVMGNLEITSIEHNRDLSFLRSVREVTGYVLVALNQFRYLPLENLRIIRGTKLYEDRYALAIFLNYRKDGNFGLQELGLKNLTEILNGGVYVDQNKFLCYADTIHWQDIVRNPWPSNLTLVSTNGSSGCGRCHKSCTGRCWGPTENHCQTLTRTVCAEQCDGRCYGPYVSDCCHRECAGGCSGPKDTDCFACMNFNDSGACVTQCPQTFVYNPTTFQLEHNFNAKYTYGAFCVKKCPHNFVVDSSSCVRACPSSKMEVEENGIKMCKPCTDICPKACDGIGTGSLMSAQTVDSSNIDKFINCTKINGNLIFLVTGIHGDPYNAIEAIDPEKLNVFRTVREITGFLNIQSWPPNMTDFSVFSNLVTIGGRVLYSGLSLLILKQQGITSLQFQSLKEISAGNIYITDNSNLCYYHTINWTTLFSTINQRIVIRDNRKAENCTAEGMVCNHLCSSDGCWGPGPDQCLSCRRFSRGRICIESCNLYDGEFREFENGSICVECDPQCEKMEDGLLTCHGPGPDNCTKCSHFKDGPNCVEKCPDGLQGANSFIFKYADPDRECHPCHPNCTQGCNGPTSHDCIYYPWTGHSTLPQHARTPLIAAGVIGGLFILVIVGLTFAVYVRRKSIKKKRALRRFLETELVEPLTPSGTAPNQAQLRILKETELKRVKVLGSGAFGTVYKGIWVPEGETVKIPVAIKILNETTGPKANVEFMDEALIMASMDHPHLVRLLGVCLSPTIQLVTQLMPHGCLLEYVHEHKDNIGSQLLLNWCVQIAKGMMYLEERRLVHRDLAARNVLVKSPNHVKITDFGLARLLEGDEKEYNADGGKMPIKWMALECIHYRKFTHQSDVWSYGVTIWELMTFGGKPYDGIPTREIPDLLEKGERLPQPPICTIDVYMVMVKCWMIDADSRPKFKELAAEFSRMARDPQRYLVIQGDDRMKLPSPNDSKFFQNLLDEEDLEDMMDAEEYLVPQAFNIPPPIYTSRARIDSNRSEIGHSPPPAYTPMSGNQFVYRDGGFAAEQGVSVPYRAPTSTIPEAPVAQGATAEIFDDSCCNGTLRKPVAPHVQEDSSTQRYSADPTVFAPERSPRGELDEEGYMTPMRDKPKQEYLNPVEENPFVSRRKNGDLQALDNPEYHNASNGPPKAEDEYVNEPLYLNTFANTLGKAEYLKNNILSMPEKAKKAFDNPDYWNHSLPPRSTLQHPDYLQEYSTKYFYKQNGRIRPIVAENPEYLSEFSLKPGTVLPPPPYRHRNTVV
Focal adhesion kinase 1 (Homo sapiens), sequence (Q05397 2-1052 limits assumed): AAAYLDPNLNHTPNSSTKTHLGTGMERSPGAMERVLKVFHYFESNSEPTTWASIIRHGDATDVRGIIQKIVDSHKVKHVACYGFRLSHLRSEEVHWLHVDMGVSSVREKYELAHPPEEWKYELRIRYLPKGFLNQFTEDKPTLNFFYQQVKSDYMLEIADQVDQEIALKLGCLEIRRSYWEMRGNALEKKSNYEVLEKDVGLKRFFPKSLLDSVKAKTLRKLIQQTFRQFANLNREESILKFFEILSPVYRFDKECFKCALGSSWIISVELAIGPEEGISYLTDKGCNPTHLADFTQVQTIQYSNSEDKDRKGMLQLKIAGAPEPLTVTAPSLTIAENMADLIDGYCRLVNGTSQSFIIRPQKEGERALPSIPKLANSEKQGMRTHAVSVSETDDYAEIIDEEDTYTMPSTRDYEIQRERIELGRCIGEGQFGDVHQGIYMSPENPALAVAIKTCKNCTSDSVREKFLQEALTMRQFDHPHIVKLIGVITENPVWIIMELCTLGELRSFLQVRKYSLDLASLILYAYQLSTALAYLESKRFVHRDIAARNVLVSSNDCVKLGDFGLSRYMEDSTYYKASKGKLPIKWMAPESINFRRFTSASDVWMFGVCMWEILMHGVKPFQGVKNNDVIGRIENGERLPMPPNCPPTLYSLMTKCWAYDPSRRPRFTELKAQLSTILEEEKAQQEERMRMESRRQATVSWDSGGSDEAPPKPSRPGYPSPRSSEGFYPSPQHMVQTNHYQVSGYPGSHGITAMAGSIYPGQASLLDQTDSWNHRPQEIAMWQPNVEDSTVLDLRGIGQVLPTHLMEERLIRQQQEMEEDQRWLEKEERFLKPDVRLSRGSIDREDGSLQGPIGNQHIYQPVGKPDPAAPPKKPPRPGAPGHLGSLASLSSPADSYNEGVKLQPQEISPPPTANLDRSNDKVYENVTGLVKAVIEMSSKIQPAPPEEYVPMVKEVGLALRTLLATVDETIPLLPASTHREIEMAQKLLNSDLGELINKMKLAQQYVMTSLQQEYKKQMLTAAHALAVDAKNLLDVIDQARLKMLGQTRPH

For `Oc1ccc(Nc2nc(-c3ccc(Cl)cc3)cs2)cc1`, the residual activity in assay [1] was 78%; in assay [2], 108%; in assay [3], 109%; in assay [4], 88% (inactive); in assay [5] it was 95%; in [6], 109%. Moreover, the residual activity in assay [7] is 92%; in [8], 132%; in [9], 128%; in assay [10], 108%.
